A short description of test [1]: NCI Yeast Anticancer Drug Screen. Data for the rad50 strain (AID 155).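 Note: 0% = growth of vehicle-only cultures of the same strain.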 The conditions noted are these: S. cerevisiae rad50 strain growth inhibition, hits give high values. The procedure, abridged:
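Genetically altered yeast (DNA repair pathway); compound treatment; growth inhibition vs vehicle ctrl.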

Test [2] in a line: NCI Yeast Anticancer Drug Screen. Data for the mec2-1 strain (AID 157). The conditions noted are these: S. cerevisiae mec2-1 strain, hits give high values. The procedure, abridged: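 Readout is yeast growth inhibition, normalised to vehicle-treated controls, in the mec2-1 strain exposed to compound.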
Test [3] can be described thus: NCI Yeast Anticancer Drug Screen. Data for the sgs1 mgt1 strain (AID 161).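 Note: 0% = growth of cultures given vehicle only.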 The conditions noted are these: S. cerevisiae sgs1 mgt1 strain, hits give high values. The procedure, abridged:
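Compounds are added to genetically altered yeast, and growth is compared with cultures given vehicle alone to give percent inhibition.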

Test [4] can be described thus: NCI Yeast Anticancer Drug Screen. Data for the cln2 rad14 strain (AID 165).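 Note: 0% = growth equal to vehicle treated cultures.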 The conditions noted are these: S. cerevisiae cln2 rad14 strain, hits give high values. The procedure, abridged:
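Relative to vehicle controls, growth inhibition of compound-treated cln2 rad14 yeast was recorded.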

A short description of test [5]: NCI Yeast Anticancer Drug Screen. Data for the bub3 strain (AID 167). The conditions noted are these: S. cerevisiae bub3 mutant strain, hits give high values. The gist of the method:
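Yeast carrying a defined mutation is treated with each compound, and growth is compared with that of vehicle-exposed cells to give inhibition.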

The nature of test [6]: NCI Yeast Anticancer Drug Screen. Data for the mlh1 rad18 strain (AID 175). To be noted: S. cerevisiae mlh1 rad18 strain growth inhibition, hits give high values. The procedure, abridged: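 Test agents were incubated with a yeast strain of defined genotype (DNA damage repair defect). Inhibition of growth was derived by comparison with vehicle-exposed cultures.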
[7] abbreviates: at 5.0 µM (retest, dose inferred, filed as 0.5).
Where [8] appears, read: at 50.0 µM (retest, dose inferred, filed as 5.0).

Compounds without any hit were thinned out: in the full panel of roughly 79,000, 15% have a hit. A number with no mark means an inactive call. Active and inactive are the calls of the source. Cut-off read from the data, not from the text of the source: active = growth inhibition above about 70%; inactive = the rest. Where a SMILES comes first, the peptide text is derived from it. [ ]: non-standard residue; d: D form. The star is where a group is joined. Phe(2-OMe) = COc1ccccc1C[CH](N)C(=O)O; Cbz = O=C(OCc1ccccc1)*; OBn = c1ccc(CO*)cc1

With `COC(=O)C(Cc1ccccc1OC)NC(=O)C(CC(=O)OCc1ccccc1)NC(=O)OCc1ccccc1` (configuration not stated) (Cbz-Asp(OBn)-[Phe(2-OMe)]-OMe; configuration not given here), the growth inhibition was -5% in test [1] (setting [7]); 84% (active) in test [1] (setting [8]); 51.5% in test [1] (at 50.0 µM); 0% in test [2] (setting [7]); 37% in test [2] (setting [8]); 58.2% in test [2] (at 50.0 µM). Besides, the growth inhibition was 1% in test [3] (setting [7]); 92% (active) in test [3] (setting [8]); 65.2% in test [3] (at 50.0 µM); 16% in test [4] (setting [7]); 86% (active) in test [4] (setting [8]); 80.5% (active) in test [4] (at 50.0 µM). Also, the growth inhibition in test [5] (setting [7]) was -1%; in test [5] (setting [8]) it was 84% (active); in test [5] (at 50.0 µM) it was 87.8% (active); in test [6] (setting [7]), 0%; in test [6] (setting [8]), 84% (active); in test [6] (at 50.0 µM), 54.8%.

Take `CC(/C=C/c1cccs1)=N\NC(=S)NCC(C)C`: the growth inhibition in test [1] (setting [7]) was -3%; in test [1] (setting [8]), 95% (active); in test [1] (at 50.0 µM) it was 95.6% (active); in test [2] (setting [7]), 11%; in test [2] (setting [8]) it was 96% (active); in test [2] (at 50.0 µM) it was 96.2% (active). In addition, the growth inhibition in test [3] (setting [7]) was 9%; in test [3] (setting [8]), -24%; in test [3] (at 50.0 µM), 97% (active); in test [4] (setting [7]), -2%; in test [4] (setting [8]), 96% (active); in test [4] (at 50.0 µM) it was 94% (active). Moreover, the growth inhibition in test [5] (setting [7]) was -1%; in test [5] (setting [8]), 95% (active); in test [5] (at 50.0 µM) it was 96.9% (active); in test [6] (setting [7]), 3%; in test [6] (setting [8]), 96% (active); in test [6] (at 50.0 µM) it was 97% (active).

With `Cc1cc(N=Nc2ccccc2)ccc1O`, the growth inhibition in test [1] (setting [7]) was -13%; in test [1] (setting [8]), 99% (active); in test [1] (at 50.0 µM), 99.4% (active); in test [2] (setting [7]) it was -11%; in test [2] (setting [8]) it was 100% (active); in test [2] (at 50.0 µM) it was 99.5% (active). The growth inhibition in test [3] (setting [7]) is -2%; in test [3] (setting [8]) it was 100% (active); in test [3] (at 50.0 µM) it was 99.5% (active); in test [4] (setting [7]), -31%; in test [4] (setting [8]), 99% (active); in test [4] (at 50.0 µM), 99.3% (active). In addition, the growth inhibition in test [5] (setting [7]) was 6%; in test [5] (setting [8]), 99% (active); in test [5] (at 50.0 µM) it was 99.3% (active); in test [6] (setting [7]), -8%; in test [6] (setting [8]), 99% (active); in test [6] (at 50.0 µM), 99.3% (active).

As to `CCCN(CCC)CC(O)c1ccc2ccc3ccc(Cl)cc3c2c1` (configuration not stated), the growth inhibition is 20% in test [1] (setting [7]); 98% (active) in test [1] (setting [8]); 99.8% (active) in test [1] (at 50.0 µM); 18% in test [2] (setting [7]); 98% (active) in test [2] (setting [8]); 99.8% (active) in test [2] (at 50.0 µM). The growth inhibition is 39% in test [3] (setting [7]); 99% (active) in test [3] (setting [8]); 99.8% (active) in test [3] (at 50.0 µM); 29% in test [4] (setting [7]); 98% (active) in test [4] (setting [8]); 99.6% (active) in test [4] (at 50.0 µM). Further, the growth inhibition is 38% in test [5] (setting [7]); 98% (active) in test [5] (setting [8]); 99.5% (active) in test [5] (at 50.0 µM); 27% in test [6] (setting [7]); 99% (active) in test [6] (setting [8]); 99.8% (active) in test [6] (at 50.0 µM).

For `CN(C)CCNC(=O)C(c1ccccc1)c1ccccc1`, the growth inhibition in test [1] (setting [7]) was 31%; in test [1] (setting [8]) it was 13%; in test [1] (at 50.0 µM), 63.1%; in test [2] (setting [7]), 2%; in test [2] (setting [8]) it was -4%; in test [2] (at 50.0 µM) it was 94.7% (active). The growth inhibition was 6% in test [3] (setting [7]); -25% in test [3] (setting [8]); 12.8% in test [3] (at 50.0 µM); -1% in test [4] (setting [7]); -3% in test [4] (setting [8]); 96.2% (active) in test [4] (at 50.0 µM). The growth inhibition in test [5] (setting [7]) is -1%; in test [5] (setting [8]), -11%; in test [5] (at 50.0 µM) it was 98% (active); in test [6] (setting [7]) it was 30%; in test [6] (setting [8]), 11%; in test [6] (at 50.0 µM), 98.5% (active).

For the compound `NC(=S)N/N=C\C12CC3CC(CC(C3)C1)C2`, the growth inhibition was 57% in test [1] (setting [7]); 98% (active) in test [1] (setting [8]); 97.4% (active) in test [1] (at 50.0 µM); 73% (active) in test [2] (setting [7]); 97% (active) in test [2] (setting [8]); 93.7% (active) in test [2] (at 50.0 µM). For the same compound, the growth inhibition in test [3] (setting [7]) was 70% (active); in test [3] (setting [8]), 98% (active); in test [3] (at 50.0 µM) it was 92.8% (active); in test [4] (setting [7]), 25%; in test [4] (setting [8]), 97% (active); in test [4] (at 50.0 µM) it was 71.5% (active). Further, the growth inhibition in test [5] (setting [7]) was 62%; in test [5] (setting [8]), 98% (active); in test [5] (at 50.0 µM) it was 95.6% (active); in test [6] (setting [7]), 77% (active); in test [6] (setting [8]) it was 99% (active); in test [6] (at 50.0 µM), 96.5% (active).

As to `COc1ccc(/C=C/C(C)=N/NC(=S)NCC(C)C)cc1`, the growth inhibition in test [1] (setting [7]) is -9%; in test [1] (setting [8]), 55%; in test [1] (at 50.0 µM), 15.8%; in test [2] (setting [7]), -12%; in test [2] (setting [8]), 47%; in test [2] (at 50.0 µM) it was 45%. Further, the growth inhibition in test [3] (setting [7]) is -2%; in test [3] (setting [8]) it was 71% (active); in test [3] (at 50.0 µM), 75.2% (active); in test [4] (setting [7]), -17%; in test [4] (setting [8]) it was 48%; in test [4] (at 50.0 µM), 18.4%. The growth inhibition in test [5] (setting [7]) is -6%; in test [5] (setting [8]), 57%; in test [5] (at 50.0 µM), 88.8% (active); in test [6] (setting [7]), 3%; in test [6] (setting [8]) it was 61%; in test [6] (at 50.0 µM), 52.5%.

Take `CCc1nc2ccc(N=NN(C)C)cc2[nH]1`: the growth inhibition in test [1] (setting [7]) is 21%; in test [1] (setting [8]), 73% (active); in test [1] (at 50.0 µM), 84.5% (active); in test [2] (setting [7]), 19%; in test [2] (setting [8]), 80% (active); in test [2] (at 50.0 µM), 92% (active). For the same compound, the growth inhibition is 18% in test [3] (setting [7]); 96% (active) in test [3] (setting [8]); 74.2% (active) in test [3] (at 50.0 µM); 22% in test [4] (setting [7]); 87% (active) in test [4] (setting [8]); 88.1% (active) in test [4] (at 50.0 µM). Also, the growth inhibition in test [5] (setting [7]) is 18%; in test [5] (setting [8]), 97% (active); in test [5] (at 50.0 µM) it was 88.5% (active); in test [6] (setting [7]) it was 24%; in test [6] (setting [8]), 91% (active); in test [6] (at 50.0 µM), 91.3% (active).

Consider `O=S(O)CCCCCSSc1ccc(Cl)cc1`, for which the growth inhibition in test [1] (setting [7]) is 3%; in test [1] (setting [8]), 81% (active); in test [1] (at 50.0 µM), 98% (active); in test [2] (setting [7]), 9%; in test [2] (setting [8]) it was 100% (active); in test [2] (at 50.0 µM), 95.8% (active). For the same compound, the growth inhibition in test [3] (setting [7]) is 5%; in test [3] (setting [8]), 97% (active); in test [3] (at 50.0 µM) it was 98.8% (active); in test [4] (setting [7]), -2%; in test [4] (setting [8]), 97% (active); in test [4] (at 50.0 µM) it was 98.2% (active). Moreover, the growth inhibition in test [5] (setting [7]) was 25%; in test [5] (setting [8]), 99% (active); in test [5] (at 50.0 µM), 99% (active); in test [6] (setting [7]) it was 8%; in test [6] (setting [8]), 97% (active); in test [6] (at 50.0 µM) it was 98.2% (active).

The values above are taken from PubChem BioAssay (NCI).
